Rows were chosen to be rich in hits. Some 2.4% of all compounds tested hit in one or more screens of this group.
CRFBP-R2 agonist: agonists of human CRF-binding protein/CRF-R2 receptor complex; 350,000 compounds, 0.46% hits; HEK293 CRF-R2/CRF-BP, calcium dye fluorescence (FLIPR); percent of saturating CRF peptide response; activation, % at 13.2 µM; AID 588473;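 active = activation of at least 50%, plus an integration ratio under a set limit after plate pattern correction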;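 also: plate controls were neutral control wells without compound for no effect and CRF at EC100 for full effect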
CRFR2-BP antag: CRF-BP/CRF-R2 complex antagonism; HEK293 CRF-R2/CRF-BP, CRF-induced calcium fluorescence; inhibition, % at 11.8 µM; 350,000 compounds, 0.59% hits;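 active = inhibition of the ligand-induced calcium signal above about 50% at the single tested concentration, limit read from the data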
Cardiac RTF inh: cardiac RTF calcium desensitization | P19429+P45379 | IANBD-labeled cardiac RTF, Ca2+ fluorescence | inhibition, % at 7.15 µM | 340,000 compounds, 0.12% hits;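 active = inhibition above the mean inhibition of all tested compounds plus 3 SD, cut at about 17% in these data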;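 also: assay run at fixed EC70 calcium of 1.6 mM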
cardiac RTF act: increases calcium sensitivity of human cardiac regulated thin filaments. 340,000 compounds, 0.24% hits. IANBD-labeled TnC RTF fluorescence at EC20 calcium; 0% EC20 calcium, 100% full calcium. P19429+P45379. activation, % at 7.2 µM;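 active = activation above the mean over all tested compounds plus 3 SD, cut at about 30% in these data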;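 also: rise in fluorescence read as greater calcium sensitivity of cardiac thin filaments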
TMEM16A act: activators or potentiators of mouse TMEM16A chloride channel; HEK293 TMEM16A/YFP-H148Q/I152L, iodide quench fluorescence; stronger effect = lower value; B-score at 10 µM; AID 623877; Q8BHY3; 340,000 compounds, 0.3% hits;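 active = fluorescence-ratio B-score plate-corrected deviation score at least 3 library SD below zero, with starting fluorescence score within 5 deviations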;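 also: channel opened by trigger with iodide after compound preincubation; score built on the fluorescence ratio of max minus min over baseline; more negative score means more quench and so TMEM16A activation or potentiation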
TMEM16A inh: blocks the mouse calcium-activated chloride channel TMEM16A; Q8BHY3; HEK293 TMEM16A/YFP iodide influx fluorescence, ionomycin; normalized B-score (activity score, 25-100; higher = stronger inhibition) at 10 µM; 310,000 compounds, 1.2% hits; AID 588511;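 active = ratio plate-corrected score three or more library SD toward inhibition, starting fluorescence score within five deviations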;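 also: score derived from kinetic fluorescence span divided by baseline fluorescence per well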
TMEM16A reconf: re-confirmation of mouse TMEM16A chloride channel inhibitors; HEK293 TMEM16A/YFP-H148Q, iodide quench fluorescence; ionomycin added to raise cell calcium; inhibition, % at 10 µM; AID 652189; 2,300 compounds, 39% hits; shares compounds with TMEM16A inh;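 active = mean duplicate percent inhibition, scaled so buffer wells are 0 and the reference blocker 100, over three buffer SD above buffer mean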
HEK293 Ca mobil: alters calcium mobilization in TMEM16A HEK293 cells, counter-screen; shares compounds with TMEM16A inh; TMEM16A/YFP HEK293, Fluo4 calcium mobilization; calcium response (% of ionomycin), % at 10 µM; 2,300 compounds, 2% hits; AID 652231;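 active = duplicate-averaged calcium signal over 20% of the ionomycin maximum, relative to buffer baseline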;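 also: each well's signal is peak minus trough fluorescence divided by its pre-addition baseline; 0% = buffer wells and 100% = ionomycin wells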
Parental YFP cnt: parental YFP-HEK293 iodide quench counter-screen activity. 2,300 tested, under 10 active. YFP ratio F(max-min)/F0 at 10 µM. AID 652233. ionomycin. shares compounds with TMEM16A inh;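 active = yellow fluorescent protein signal ratio exceeding the buffer control mean by over 5 SD of those controls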;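 also: ratio is mean of duplicate wells from kinetic YFP trace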
ClC-1 inh: blocks the rat ClC-1 voltage-dependent chloride channel; ratio percent, % at 10 µM; 2,300 tested, under 10 active; CHO ClC-1-YFP, iodide influx fluorescence quench; iodide control reads 0, buffer control 100; shares compounds with TMEM16A inh;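 active = duplicate-mean ratio percent above the mean of iodide-only control wells, which defines zero, plus 5 of their SD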;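 also: higher percent means stronger block of ClC-1 iodide influx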
Target sequence (P35524 whole entry, looked up): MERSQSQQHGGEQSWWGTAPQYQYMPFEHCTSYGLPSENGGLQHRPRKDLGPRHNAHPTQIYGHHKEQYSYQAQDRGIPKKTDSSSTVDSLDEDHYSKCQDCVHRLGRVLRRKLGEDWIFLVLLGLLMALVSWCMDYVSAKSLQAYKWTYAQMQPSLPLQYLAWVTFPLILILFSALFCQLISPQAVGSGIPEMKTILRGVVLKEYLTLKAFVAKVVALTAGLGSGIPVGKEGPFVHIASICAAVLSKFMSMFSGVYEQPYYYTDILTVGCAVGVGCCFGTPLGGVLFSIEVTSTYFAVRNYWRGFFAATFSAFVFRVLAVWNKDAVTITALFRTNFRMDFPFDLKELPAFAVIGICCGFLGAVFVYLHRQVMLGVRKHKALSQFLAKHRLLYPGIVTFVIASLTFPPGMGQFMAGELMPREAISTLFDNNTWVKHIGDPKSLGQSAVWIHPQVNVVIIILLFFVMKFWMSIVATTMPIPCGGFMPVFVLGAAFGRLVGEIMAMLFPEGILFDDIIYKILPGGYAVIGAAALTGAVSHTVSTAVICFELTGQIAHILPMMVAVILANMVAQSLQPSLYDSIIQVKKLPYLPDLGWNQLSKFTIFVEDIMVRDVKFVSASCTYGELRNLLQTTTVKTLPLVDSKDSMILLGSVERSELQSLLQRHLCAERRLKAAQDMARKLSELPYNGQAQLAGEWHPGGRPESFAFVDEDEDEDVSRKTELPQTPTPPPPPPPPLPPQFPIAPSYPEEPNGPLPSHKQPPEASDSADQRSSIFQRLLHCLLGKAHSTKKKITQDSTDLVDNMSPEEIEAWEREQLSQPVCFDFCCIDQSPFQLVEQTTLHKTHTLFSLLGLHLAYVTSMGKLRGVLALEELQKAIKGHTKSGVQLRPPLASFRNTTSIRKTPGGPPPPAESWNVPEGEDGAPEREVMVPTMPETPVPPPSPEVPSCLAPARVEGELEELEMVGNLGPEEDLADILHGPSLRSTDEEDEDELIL
Starred values were filed as active, the others as inactive; i = inactive; / = no result shown.

SMILES	CRFBP-R2 agonist	CRFR2-BP antag	Cardiac RTF inh	cardiac RTF act	TMEM16A act	TMEM16A inh	TMEM16A reconf	HEK293 Ca mobil	Parental YFP cnt	ClC-1 inh
Cc1c(C2(O)CCCCC2)[nH]c2cc(C(F)(F)F)ccc12	-2	-13	0	4	i	/	/	/	/	/
NS(=O)(=O)c1ccc(-c2ccc(/C=N/Nc3ccc(C(=O)O)cc3)o2)cc1	2	15	0	-2	i	i	/	/	/	/
CC(C)OCCCNc1ncnc2c1[nH]c1ccccc12	0	3	0	0	i	100*	38%*	i	-1.1	-22
Cc1cc(C(=O)OCC(=O)Nc2cccc(S(=O)(=O)N(C)C)c2)c2ccccc2n1	25	-22	5	-3	i	i	i	i	-1.5	-2
OCCNc1nc(-c2ccccc2)nc2ccccc12	0	-8	-11	-2	i	i	/	/	/	/
Cc1c(C(=O)Nc2ccc3c(c2)OCCO3)sc2nc(-c3ccccc3)cn12	2	-25	0	-1	i	25*	16%*	i	-0.94	-12
CCC1CCCCN1S(=O)(=O)c1ccc(NC(=O)c2ccncc2)cc1 (configuration not stated)	0	1	-2	-2	i	25*	22%*	i	-0.96	-14
Cc1ccccc1-c1cc(C(=O)Nc2sc(C(=O)OC(C)C)c(C)c2C#N)c2ccccc2n1	40	47	-5	-6	i	25*	68%*	i	-1.2	-20
COCCNC(=S)N/N=C/c1c2ccccc2cc2ccccc12	-1	-4	-12	7	i	i	30%*	i	-0.6	5
COc1ccc(CCCc2nnc(SCC(=O)Nc3cc(C)c(C)cc3Br)o2)cc1	5	5	-1	-1	i	i	/	/	/	/
COc1cccc(OC)c1C(=O)Nc1ccccc1C(=O)N1CCOCC1	3	11	-6	-4	i	100*	i	i	-0.81	-5
Cc1ccnc(NC(=O)COc2ccc3oc4c(c3c2)CCCC4)c1	-1	5	3	-6	i	100*	i	i	-1.1	-2
CCOC(=O)c1csc(Nc2nc3ccc(F)cc3s2)n1	-1	-21	-18	1	i	100*	i	i	-1	-15
CCCOc1ccc(-c2nc(SCc3ccccc3)[nH]c(=O)c2C#N)cc1OC	1	35	-5	-7	i	100*	30%*	i	-1.1	-4
C#CCOCCOCCOCCNc1nc(N2CCN(C(=O)[C@H](Cc3cc4ccccc4[nH]3)n3cc([C@@H](N)C(C)CC)nn3)CC2)nc(N2CCN(C(=O)[C@H](CCCCN)n3cc([C@@H](N)CO)nn3)CC2)n1 (some centres not stated)	/	/	/	/	/	i	/	/	/	/
CCCCOc1ccccc1Cn1c(=O)oc2ccc(C)cc21	3	1	-5	-1	i	100*	i	i	-1.2	-8
CCOC(=O)c1ccccc1NS(=O)(=O)c1ccc(OCC)cc1	1	12	4	0	i	25*	i	i	-1.2	-8
CC(C(=O)O)c1ccc2c(c1)[nH]c1ccc(Cl)cc12 (configuration not stated)	-1	4	1	6	i	25*	i	i	-1	-15
Cc1c(/C=N/NC(=O)c2ccc(O)cc2)c2ccccn2c1C(=O)c1ccc(F)cc1	-2	-11	3	8	i	i	/	/	/	/
Cc1cccc2cc(-c3ccccc3)c(-c3ccccc3)c[n+]12	1	3	8	-12	i	i	/	/	/	/
CCn1ncc(/C=N/NC(=O)c2cc(Cl)ccc2OC)c1C	-2	-17	-9	-7	i	i	/	/	/	/
O=S(=O)(Nc1nc2ccccc2nc1N1CCN(c2ccccc2F)CC1)c1ccc(Cl)cc1	21	35	-5	-2	i	100*	38%*	i	-0.99	-10
O=C(CSc1ccc2nnc(-c3ccccc3)n2n1)NCc1ccco1	4	-24	-17	-8	i	100*	i	i	-0.97	-7
CC(=O)Nc1ccc(OCC(O)CN2C(C)CCCC2C)cc1 (configuration not stated)	0	18	14	0	i	i	/	/	/	/
Cc1c(Cl)c(C(=O)NC2C3CC4CC(C3)CC2C4)nn1C (configuration not stated)	0	-6	-8	4	i	100*	i	i	-0.96	-1
SMILES	CRFBP-R2 agonist	CRFR2-BP antag	Cardiac RTF inh	cardiac RTF act	TMEM16A act	TMEM16A inh	TMEM16A reconf	HEK293 Ca mobil	Parental YFP cnt	ClC-1 inh
CCCCSc1ccc2nc(-c3ccc(C#N)cc3)cn2c1	0	-8	-5	-3	i	100*	16%*	i	-1.2	-8
COc1ccc(O)c(C(=O)c2coc(=N)c(C(=O)Nc3ccc(SC(F)F)cc3)c2)c1	11	7	-3	6	i	i	i	i	-1.1	-58
O=C(Nc1ccc(OCC(F)(F)C(F)F)c(C(F)(F)F)c1)c1ccccc1O	60*	10	-7	-2	i	100*	i	i	-0.78	-9
CCOc1ccccc1N(CC(=O)Nc1cccc(OC)c1)S(=O)(=O)c1ccccc1	0	12	2	-1	i	i	/	/	/	/
CCOc1ccc(-c2[nH]ncc2Oc2cccc(OC)c2)c(O)c1	0	6	-3	-2	i	100*	i	i	-1	-10
CCOc1ccccc1OCC(=O)NCCc1ccc(S(N)(=O)=O)cc1	2	-7	-5	1	i	i	/	/	/	/
Cn1c2c(c(=O)n(C)c1=O)C(C(F)(F)F)(C(F)(F)F)N=C(c1ccc(Cl)cc1)N2	83*	30	-3	-2	i	100*	42%*	i	-1	-32
O=S(=O)(Nc1nnc(-c2ccccc2)s1)c1ccc(Cl)cc1	-3	26	-11	0	i	100*	38%*	i	-0.9	-18
c1cc(C2CCN(Cc3nc(-c4ccc5c(c4)OCO5)no3)CC2)ccn1	0	11	-8	-2	i	i	/	/	/	/
O=C(CSc1nnnn1-c1cccc(F)c1)NC1CCCCC1	-2	-11	-6	1	i	/	/	/	/	/
Clc1ccc(-c2nnnn2-c2ccc(Cl)cc2)cc1	-8	28	/	/	i	i	/	/	/	/

Compound activity: PubChem, several laboratories
